Screen size: about 290,000 compounds; about 27,000 (9.3%) were called active. Cut-off read from the data, not from the text of the source: active = inhibition mostly above about 28% (no sharp cut-off); inactive = mostly below about 43%. The full list was thinned out, with actives kept by preference.
Assay: A qHTS for Small Molecule Inhibitors of Shiga Toxin; note: 0% is about no effect
Conditions: Vero cells, Shiga toxin protein synthesis inhibition reporter; at 38.7 µM, active compounds read high
With Cc1cccc(NC(=O)c2ccccc2NC(=O)C(C)(C)C)n1 the inhibition was -16.5% (inactive). With O=C1CCC([N+](=O)[O-])C(c2ccccc2Br)N1 (configuration not stated) the inhibition was 4.29% (inactive). With Cc1ccc(-n2cc3ccc([N+](=O)[O-])cc3n2)cc1 the inhibition was 57.1% (active). In the case of O=S(=O)(c1ccc(Cl)cc1)c1nc(-c2ccco2)oc1N1CCCCC1, the inhibition is reported as -0.989% (inactive). In the case of CC(C)(C)c1ccc(Cn2nnc3c(=O)[nH]c(C4CCCN(C(=O)c5ccco5)C4)nc32)cc1 (configuration not stated), the inhibition is reported as 2.02% (inactive). For O=C(CCC1CCCN(C(=O)Cc2ccc(F)cc2)C1)N1CCN(c2ccccn2)CC1 (configuration not stated), the inhibition was -2.14% (inactive). In the case of COCCCNC(=O)c1ccc2c(c1)ncn2-c1ccccc1OC, the inhibition is reported as 41.9% (inactive). With CO/N=C/CC(=O)c1ccc(OC)cc1 the inhibition was 91.1% (active). With Cc1ccc(C(CNC(=O)Nc2cccc(C)c2)N2CCN(C)CC2)cc1 (configuration not stated) the inhibition was 1.35% (inactive). For Cc1ccccc1NC(=O)c1cc(S(=O)(=O)Nc2cccc(C(=O)O)c2)ccc1Cl, the inhibition was 24.3% (inactive). With O=C(NNC(=O)C(O)c1ccccc1)NC1CCCCC1 (configuration not stated) the inhibition was -13.5% (inactive). For COc1ccc(C2=NN(C(=O)CCC(=O)O)C(c3cccs3)C2)cc1OC (configuration not stated), the inhibition was -6.96% (inactive). For COc1ccc(CNC(=O)CSc2n[nH]c(N)n2)cc1OC, the inhibition was 0.155% (inactive). With CCn1cc(CCC(=O)NCc2ccc(F)cc2)c2ccccc21 the inhibition was -4.61% (inactive). For CCc1ccc(CN(C)C(=O)C2CCC(=O)N(Cc3cccc(OC)c3)C2)nc1 (configuration not stated), the inhibition was 22.8% (inactive). With CN(CCc1ccccc1)c1ccc([N+](=O)[O-])cn1 the inhibition was -3.15% (inactive). In the case of CC(=O)c1cccc(NC(=O)CN2C(=O)c3cccnc3Oc3ccc(Cl)cc32)c1, the inhibition is reported as 1.59% (inactive). For Cc1ccccc1OCC(=O)Nc1ccc(S(=O)(=O)N2CCOCC2)cc1, the inhibition was -7.1% (inactive). In the case of CCNC(=O)CCc1nc(-c2ccc(C(C)(C)C)cc2)no1, the inhibition is reported as 42.8% (active). For O=C(OCc1nc2ccccc2[nH]1)C1CCCCC1, the inhibition was 29.7% (active). With CCc1c(O)nc(SCC(=O)N2CCCCC2)n(-c2ccccc2C)c1=O the inhibition was 13% (inactive). For CCOC(=O)c1ccc(NC(=O)Cc2cccs2)cc1, the inhibition was 49.2% (active). For O=C(CNC(=O)c1ccccc1)Oc1ccc([N+](=O)[O-])cc1, the inhibition was -10.1% (inactive). For C/C(=N/NC(=O)c1ccc(Br)o1)c1ccc(C)o1, the inhibition was 91.6% (active). In the case of O=C(NCC1CCCO1)c1ccccc1-c1nc(-c2ccccc2Cl)no1 (configuration not stated), the inhibition is reported as 43.2% (active). With COc1cccc(CNC(=O)C2CC(=O)N(C3CCCCCCC3)C2)c1 (configuration not stated) the inhibition was -10.4% (inactive). For Cc1cccc(NC(=O)Cn2cc(C(=O)c3ccco3)c3ccccc32)c1, the inhibition was -14.6% (inactive). In the case of O=C(/C=C/c1ccc2c(c1)OCCO2)c1ccc(O)cc1, the inhibition is reported as 56.9% (active). In the case of C=CCSc1nc2ccccc2[nH]1, the inhibition is reported as 14.5% (inactive). With Cc1cc(NC(=O)CSc2nnnn2-c2ccc(F)cc2)no1 the inhibition was 24.2% (inactive). In the case of COc1ccc(NC(=O)c2ccc(OC)cc2)cc1, the inhibition is reported as 105% (active). For CCn1c(SCC(=O)c2ccc(Cl)s2)nnc1-c1cccs1, the inhibition was 73.6% (active). In the case of Cc1ccc(NC(=O)c2ccccn2)cc1S(=O)(=O)N1CCOCC1, the inhibition is reported as 28% (inactive). In the case of CN1CCN(C(=O)c2cnn(-c3ccccc3)c2NC(=O)c2ccc([N+](=O)[O-])cc2)CC1, the inhibition is reported as -12.4% (inactive). With Cc1c(Cl)c([N+](=O)[O-])nn1CC(=O)NCCCN1CCOCC1 the inhibition was -6.5% (inactive). In the case of C=CCNc1ncnc2ccc(Br)cc12, the inhibition is reported as -28.8% (inactive). In the case of O=C(N/N=C/c1ccccc1O)C1CCCC1, the inhibition is reported as 21.6% (inactive). With COc1cccc(CNC(=O)c2cccnc2Sc2ccc(Cl)cc2)c1 the inhibition was -40.4% (inactive). In the case of Cc1ccc(CNC(=O)C2(C(F)(F)F)C/C(=C\CCO)CCCO2)o1 (configuration not stated), the inhibition is reported as -7.08% (inactive). In the case of N#CC1=C(N)N(c2ccccc2)C2=C(C(=O)CCC2)C1c1ccccc1 (configuration not stated), the inhibition is reported as 20.9% (inactive). For CCOC(=O)N1CCN(Cc2nc3cc(NC(C)=O)ccc3n2C)CC1, the inhibition was -4.25% (inactive). For Cn1c(N2CCOCC2)c(C=O)c2ccccc21, the inhibition was -1.16% (inactive). In the case of COc1cccc(-n2c(=S)sc3c(=O)n(-c4ccccc4C)c(SCC(=O)O)nc32)c1, the inhibition is reported as 20.4% (inactive). With O=C(NCC(=O)N(Cc1cccs1)C(C(=O)NC1CCCCC1)c1ccco1)c1cccs1 (configuration not stated) the inhibition was 4.26% (inactive). With O=C(/C=C/c1ccco1)NC(=S)Nc1ccccc1Br the inhibition was 26.6% (inactive). For CCCCCCCCC(=O)NCCOc1ccccc1, the inhibition was -16.7% (inactive). With Cc1cc(-c2ccc(C)c(S(=O)(=O)NCCCN(Cc3ccccc3)C(C)C)c2)on1 the inhibition was -6.03% (inactive). With COc1ccc2c(c1)CCc1c(C(=O)N3CCCC3)noc1-2 the inhibition was 55.2% (active). With Cc1ccc(-c2csc(NC(=O)Cn3[nH]c(=O)c4ccccc4c3=O)n2)cc1 the inhibition was 42.6% (inactive). With O=C(NCc1nnc(SCC(=O)N2CCCCCC2)o1)c1ccc(F)cc1 the inhibition was -3.11% (inactive). With COc1cccc(C(=O)Nc2cccnc2)c1OC the inhibition was 2.65% (inactive). With O=C(c1cc(-c2ccc(F)cc2)on1)N1CCN(c2ccc(F)cc2)CC1 the inhibition was -1.74% (inactive). In the case of COc1cc(CN2CCC(C(N)=O)CC2)ccc1OCc1ccccc1, the inhibition is reported as 50.5% (active). For Cc1cc(Cl)ccc1OCCCC(=O)Nc1cccc(-n2cnnn2)c1, the inhibition was -13.8% (inactive). For O=C(CCC1CCN(C(=O)c2cccc(Cl)c2F)CC1)Nc1ccccc1, the inhibition was -32% (inactive). With CCOC(=O)[C@@H]1[C@H]2COc3cc(OC)ccc3[C@H]2N2C(=O)N(c3ccc(F)cc3)C(=O)[C@]12C the inhibition was -4.71% (inactive). For N#Cc1c(NC(=O)C2CC(Cl)=CCC2C(=O)O)sc2c1CCCCC2 (configuration not stated), the inhibition was 18.3% (inactive). With N/C(=N\OC(=O)c1ccc2c(c1)OCO2)c1ccc(Br)cc1 the inhibition was 73.3% (active). In the case of CSc1ccc(NC(=O)/C=C/C(=O)O)cc1, the inhibition is reported as 18.3% (inactive). With Cc1ccc(-n2ncc3c2CC(C)(C)CC3NC(=O)CCc2cnn(C)c2)cc1 (configuration not stated) the inhibition was -4.16% (inactive). With COc1cccc(-c2cc3nc4c(c(N5CCC6(CC5)OCCO6)n3n2)CCCC4)c1 the inhibition was 63.6% (active). In the case of Cc1cccc(COc2ccccc2/C=N/Nc2ccc([N+](=O)[O-])cc2)c1, the inhibition is reported as -8.03% (inactive). For Cc1c(N=Nc2ccc(N(C)C)cc2)c(=O)n(-c2ccccc2)n1C, the inhibition was 55.4% (active). For COc1ccc(Oc2cn[nH]c2-c2ccc(OC)cc2O)cc1, the inhibition was -5.45% (inactive). With Cc1cccc(N=C2NC(=O)/C(=C/c3cn(C)c4ccccc34)S2)c1 the inhibition was -7.28% (inactive). With CC1=NN(C(N)=S)C(=O)C1N=Nc1cc(Cl)ccc1Cl (configuration not stated) the inhibition was -1.92% (inactive). With FC(F)(F)c1cccc(NC(=S)Nc2cccc(Cl)c2)c1 the inhibition was 1.44% (inactive). In the case of CC1CCN(C(=O)Cn2cc(C(=O)c3ccco3)c3ccccc32)CC1, the inhibition is reported as 21.4% (inactive). With CN(CC(=O)Nc1c(Cl)cccc1Cl)C(=O)c1ccncc1 the inhibition was -30.3% (inactive). For O=C(Nc1ccc([N+](=O)[O-])cc1)C1(c2ccccc2)CCOCC1, the inhibition was -4.2% (inactive). With O=C(O)/C=C/c1ccc2c(c1)OCCO2 the inhibition was -2.74% (inactive). For O=C(Nc1ccc2c(c1)OCCO2)c1ccncc1, the inhibition was 117% (active). In the case of Cc1nc(C)c(C(=O)Nc2ccc(C)c(F)c2)o1, the inhibition is reported as 0.239% (inactive). In the case of O=C(NC1CCCCCCC1)c1cccs1, the inhibition is reported as 88.4% (active). In the case of O=C(CN1CCCCCC1)Nc1ccc(S(=O)(=O)N2CCCCC2)cc1, the inhibition is reported as -3.01% (inactive). In the case of NC(=O)Cc1ccc2sc(-c3ccccc3)nc2c1, the inhibition is reported as 79.9% (active). For O=C(Nc1cccc(F)c1)[C@@H]1CCCN1, the inhibition was 3.23% (inactive). For Cc1cccc(C)c1NC(=O)C(Cl)C(=O)c1ccccc1 (configuration not stated), the inhibition was -15.6% (inactive). For CN(Cc1ccc(F)cc1Cl)S(=O)(=O)c1cccs1, the inhibition was 39.1% (inactive). In the case of COc1cccc(OC)c1C(=O)NC(=S)Nc1ccc(N2CCOCC2)c(Cl)c1, the inhibition is reported as 44.5% (inactive). With COc1ccc(C(CNCC(=O)Nc2ccccc2F)N(C)C)cc1 (configuration not stated) the inhibition was 7.34% (inactive). For COc1ccc(Cn2c(=S)[nH]c3cc(C(=O)NCCCN4CCOCC4)ccc3c2=O)cc1, the inhibition was 18.7% (inactive). In the case of CCOC(=O)c1oc2c(CN3CCN(C)CC3)c(O)ccc2c(=O)c1-c1ccc(Br)cc1, the inhibition is reported as 15.8% (inactive). With CCOc1c(CNCc2ccc(C(=O)O)cc2)cccc1OC the inhibition was 11.6% (inactive). For c1ccc(-c2noc(-c3cccs3)n2)nc1, the inhibition was 15% (inactive). With COc1ccc(C2=NN(C(=O)c3ccccc3C(=O)O)C(c3ccccc3O)C2)cc1 (configuration not stated) the inhibition was 162% (active). For CN(C(=O)COC(=O)c1nc(Cl)ccc1Cl)C1CCS(=O)(=O)C1 (configuration not stated), the inhibition was -15.4% (inactive). In the case of c1ccc(-n2ncc3c(N4CCCC4)ncnc32)cc1, the inhibition is reported as 27.5% (inactive). With CCCc1ccc(OCC(O)CN2CCN(C(=O)OCC)CC2)cc1 (configuration not stated) the inhibition was -4.04% (inactive). In the case of Cc1ccc(Nc2ncnc3c2cnn3C)c(C)c1, the inhibition is reported as 2.4% (inactive). With CCc1ccc(CNC(=O)CCc2nc(-c3cccs3)no2)cc1 the inhibition was -8.04% (inactive). With NS(=O)(=O)c1ccc(Nc2nc(-c3ccccc3)cs2)cc1 the inhibition was 17.7% (inactive).

Reference: PubChem BioAssay AID2315 (National Center for Advancing Translational Sciences (NCATS), 2010)
